# Measured values as given in PubChem BioAssay.
# Activity calls are given as the source filed them.
# Tests used:
# [1] = small molecules captured by biotinylated probe aFSTL3 – biochemical, small-molecule microarray, fluorescence 635/667, stem cell growth factor project, primary screen (AID 1064); conditions: higher = more signal;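 also: measures binding of the biotinylated anti-FSTL3 antibody to printed compounds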
# [2] = binders from COS7 lysate, DM2A8 probe, primary screen, torsin A project, cell lysate, small-molecule microarray, fluorescence 635/667 (AID 1065); conditions: higher = more signal, COS7 lysate expressing mutant human TOR1A
# [3] = small molecules captured by biotinylated probe aFGF2 – biochemical, small-molecule microarray, fluorescence 635/667, stem cell growth factor project, primary screen (AID 1067); conditions: higher = more signal;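 also: measures binding of biotinylated aFGF2 protein to printed compounds on slides; z-score merges feature fluorescence and signal-to-noise across triplicate slides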
# [4] = small molecules captured by biotinylated probe aFGF10 – biochemical, small-molecule microarray, fluorescence 635/667, stem cell growth factor project, primary screen (AID 1071); conditions: higher = more signal;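 also: score merges 667 nm spot intensity and signal to noise from triplicate slides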
# [5] = target: Neurogenic locus notch homolog protein 2 (Homo sapiens) (UniProt Q04721); assay: small molecules binding Notch2 protein – biochemical, small-molecule microarray, 635 nm fluorescence, stem cell growth factors, primary screen (AID 1073); conditions: higher = more signal
# [6] = target: Pro-neuregulin-1, membrane-bound isoform (Homo sapiens) (UniProt Q02297); assay: small molecules binding neuregulin-1 protein – biochemical, small-molecule microarray, fluorescence 635/667, psychiatric disease protein project, primary screen (AID 1075); conditions: NRG1 binding, 635 nm fluorescence, higher = more signal;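 also: score combines 667 nm spot fluorescence with signal to noise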
# [7] = system: Neuregulin-1 EGF-like domain; assay: small molecules binding NRG1 EGF domain – biochemical, small-molecule microarray, 635 nm fluorescence, primary screen (AID 1081); conditions: higher = more signal;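 also: binding of the protein to compounds printed on small-molecule microarray slides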
# [8] = FRG1 expression reporter modulators in myotubes – cell-based, C2C12 myotubes, firefly/Renilla luciferase, luminescence, FRG1 inhibition for FSHD, primary screen (AID 1084); conditions: FRG1 promoter luciferase, higher = more signal, called active from +8 up or from −8 down
# [9] = small molecules captured by biotinylated probe aFST – biochemical, small-molecule microarray, fluorescence 635/667, stem cell growth factor project, primary screen (AID 1086); conditions: higher = more signal;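 also: score merges 667 nm fluorescence with signal-to-noise of each printed compound spot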
# [10] = binders of probe aHhip on microarray, primary screen, stem cell growth factor project, biochemical, small-molecule microarray, fluorescence 635/667 (AID 1087); conditions: higher = more signal;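 also: score merges spot fluorescence at 667nm with spot signal to noise ratio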
# [11] = system: PRMT1 (protein arginine N-methyltransferase 1); assay: small molecules binding arginine methyltransferase PRMT1 – biochemical, small-molecule microarray, 635 nm fluorescence, primary screen (AID 1088); conditions: higher = more signal;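 also: binding of Prmt1 protein to compounds spotted on small-molecule microarray slides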
# [12] = growth effects on S. cerevisiae YJM789 – YJM789 clinical isolate, OD600, 24 h, basal, primary screen (AID 1089); conditions: higher = more signal, called active from +8 up or from −8 down;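 also: growth of clinical yeast isolate S. cerevisiae YJM 789 seeded 1000 cells per well; test concentration not given here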
# [13] = S. pombe growth modifiers, basal conditions – strain 972, OD600, 24 h, no modulator, primary screen (AID 1090);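 also: basal condition with compound alone and no growth modifier present; test concentration not given here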; conditions: S. pombe 972 growth, higher = more signal, called active from +8 up or from −8 down
# [14] = budding yeast growth modifiers under rapamycin – strain BY4716, OD600, 96 h, primary screen (AID 1091); also: test concentration not given here; conditions: S. cerevisiae BY4716 + rapamycin, higher = more signal, called active from +8 up or from −8 down
# [15] = target: Torsin-1A-interacting protein 2 (Homo sapiens) (UniProt Q8NFQ8); assay: small molecules binding lysate-expressed LULL1 – cell lysate, human LULL1 lysate, 635/667 nm fluorescence, primary screen (AID 1092); conditions: small-molecule microarray, hLULL1 lysate binding, 635 nm fluorescence; higher = more signal;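 also: probe is lysate of COS7 cells overexpressing human LULL1; score merges per-feature 667 nm fluorescence with signal-to-noise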
# [16] = optical density change of DRC41 E. coli – strain DRC41, OD650, 24 h, E. coli filamentation project, primary screen (AID 1093);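 also: MC1000 strain lacking acrAB efflux and sulA so SOS filamentation is blocked; test concentration not given here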; conditions: E. coli DRC41 growth, higher = more signal, called active from +8 up or from −8 down
# [17] = probe aLefty2 binding to arrayed compounds – biochemical, biotinylated probe, 635/667 nm fluorescence, primary screen (AID 1094); conditions: small-molecule microarray, higher = more signal;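 also: score merges spot fluorescence near 667 nm with spot signal-to-noise ratio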
# [18] = system: Noggin (protein binding on small-molecule microarray); assay: small molecules binding Noggin protein – biochemical, 635/667 nm fluorescence, primary screen (AID 1095); conditions: 635 nm fluorescence, higher = more signal;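 also: score merges 667 nm feature fluorescence with signal to noise over triplicate slides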
# [19] = target: Neurogenic locus notch homolog protein 3 (Homo sapiens) (UniProt Q9UM47); assay: small molecules binding NOTCH3 protein – biochemical, 635/667 nm fluorescence, primary screen (AID 1096); conditions: small-molecule microarray, 635 nm fluorescence, higher = more signal
# [20] = probe aEGFR binding to arrayed compounds – biochemical, biotinylated probe, 635/667 nm fluorescence, primary screen (AID 1097); conditions: small-molecule microarray, higher = more signal;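 also: probe is a biotinylated anti-EGFR antibody binding compounds printed on slides; score combines fluorescence near 667 nm and signal to noise of each spot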
# Neurogenic locus notch homolog protein 3 (Homo sapiens), sequence (Q9UM47 whole entry, looked up): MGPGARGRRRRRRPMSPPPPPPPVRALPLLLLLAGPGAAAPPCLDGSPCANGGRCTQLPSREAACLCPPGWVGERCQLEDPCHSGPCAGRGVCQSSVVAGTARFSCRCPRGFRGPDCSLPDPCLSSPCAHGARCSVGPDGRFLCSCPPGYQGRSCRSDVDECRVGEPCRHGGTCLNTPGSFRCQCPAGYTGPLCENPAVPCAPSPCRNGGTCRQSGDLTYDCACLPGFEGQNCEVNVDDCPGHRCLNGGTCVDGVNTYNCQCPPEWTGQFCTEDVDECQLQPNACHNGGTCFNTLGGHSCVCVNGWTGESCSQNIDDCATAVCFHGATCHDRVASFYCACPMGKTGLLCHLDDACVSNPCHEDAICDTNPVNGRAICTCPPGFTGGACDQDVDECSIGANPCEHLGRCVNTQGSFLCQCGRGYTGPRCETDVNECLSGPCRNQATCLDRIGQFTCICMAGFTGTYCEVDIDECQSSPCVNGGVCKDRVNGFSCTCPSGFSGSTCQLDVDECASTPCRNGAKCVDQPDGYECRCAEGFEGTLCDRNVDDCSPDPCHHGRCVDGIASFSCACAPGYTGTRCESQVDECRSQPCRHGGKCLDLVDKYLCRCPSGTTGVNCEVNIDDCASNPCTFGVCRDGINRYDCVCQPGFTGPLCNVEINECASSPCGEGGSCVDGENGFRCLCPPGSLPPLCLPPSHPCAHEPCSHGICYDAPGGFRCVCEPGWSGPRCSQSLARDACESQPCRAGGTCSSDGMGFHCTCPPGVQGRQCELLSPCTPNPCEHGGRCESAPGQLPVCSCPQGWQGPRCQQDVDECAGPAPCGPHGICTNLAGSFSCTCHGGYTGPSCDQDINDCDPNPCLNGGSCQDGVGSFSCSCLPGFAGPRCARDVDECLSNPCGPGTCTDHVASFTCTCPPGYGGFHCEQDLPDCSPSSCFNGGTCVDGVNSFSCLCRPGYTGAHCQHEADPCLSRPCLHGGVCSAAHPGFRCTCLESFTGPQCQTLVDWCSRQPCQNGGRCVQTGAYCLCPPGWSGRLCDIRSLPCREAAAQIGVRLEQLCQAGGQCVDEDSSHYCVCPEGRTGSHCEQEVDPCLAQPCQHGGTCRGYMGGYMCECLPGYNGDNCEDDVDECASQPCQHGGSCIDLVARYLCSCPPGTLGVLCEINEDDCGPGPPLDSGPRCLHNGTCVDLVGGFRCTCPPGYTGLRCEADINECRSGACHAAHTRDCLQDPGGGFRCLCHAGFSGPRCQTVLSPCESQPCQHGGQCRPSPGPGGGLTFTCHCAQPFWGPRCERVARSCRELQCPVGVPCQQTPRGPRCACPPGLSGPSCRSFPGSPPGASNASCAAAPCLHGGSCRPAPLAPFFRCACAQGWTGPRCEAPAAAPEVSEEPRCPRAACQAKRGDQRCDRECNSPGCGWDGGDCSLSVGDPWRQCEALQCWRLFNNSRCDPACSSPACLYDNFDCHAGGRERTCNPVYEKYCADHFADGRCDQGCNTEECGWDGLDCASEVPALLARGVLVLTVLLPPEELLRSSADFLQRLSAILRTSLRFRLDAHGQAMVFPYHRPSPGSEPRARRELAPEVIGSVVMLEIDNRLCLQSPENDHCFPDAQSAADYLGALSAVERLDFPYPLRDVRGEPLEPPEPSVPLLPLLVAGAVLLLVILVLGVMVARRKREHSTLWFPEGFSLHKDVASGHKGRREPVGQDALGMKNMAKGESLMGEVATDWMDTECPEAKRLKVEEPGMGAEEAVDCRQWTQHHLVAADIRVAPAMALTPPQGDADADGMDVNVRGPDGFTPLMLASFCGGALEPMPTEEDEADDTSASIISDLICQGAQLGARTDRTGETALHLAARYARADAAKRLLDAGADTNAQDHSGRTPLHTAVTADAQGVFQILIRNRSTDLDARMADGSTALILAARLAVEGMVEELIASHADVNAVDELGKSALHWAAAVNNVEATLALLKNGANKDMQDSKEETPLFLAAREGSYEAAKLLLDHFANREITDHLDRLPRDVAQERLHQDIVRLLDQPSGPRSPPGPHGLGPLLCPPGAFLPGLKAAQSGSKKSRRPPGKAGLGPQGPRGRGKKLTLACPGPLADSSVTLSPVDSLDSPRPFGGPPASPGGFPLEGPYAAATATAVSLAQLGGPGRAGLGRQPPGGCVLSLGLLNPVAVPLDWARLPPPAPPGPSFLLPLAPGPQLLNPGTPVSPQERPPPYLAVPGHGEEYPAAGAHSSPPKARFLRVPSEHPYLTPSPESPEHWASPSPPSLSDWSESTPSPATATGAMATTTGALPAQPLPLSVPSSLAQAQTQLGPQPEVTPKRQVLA
# Torsin-1A-interacting protein 2 (Homo sapiens), sequence (Q8NFQ8 whole entry, looked up): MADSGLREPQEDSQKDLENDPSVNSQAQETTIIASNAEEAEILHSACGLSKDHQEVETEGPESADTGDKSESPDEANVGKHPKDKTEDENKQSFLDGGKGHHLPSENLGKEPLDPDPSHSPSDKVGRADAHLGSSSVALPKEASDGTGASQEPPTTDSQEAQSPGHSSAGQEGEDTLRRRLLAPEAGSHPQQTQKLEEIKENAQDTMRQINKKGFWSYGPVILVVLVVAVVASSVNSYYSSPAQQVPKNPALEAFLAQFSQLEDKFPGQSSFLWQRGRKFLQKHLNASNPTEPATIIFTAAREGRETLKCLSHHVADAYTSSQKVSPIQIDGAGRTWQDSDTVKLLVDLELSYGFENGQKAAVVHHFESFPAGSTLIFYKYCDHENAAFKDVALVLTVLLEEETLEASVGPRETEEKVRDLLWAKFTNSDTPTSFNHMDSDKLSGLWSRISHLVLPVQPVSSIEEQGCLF
# Pro-neuregulin-1, membrane-bound isoform (Homo sapiens), sequence (Q02297 whole entry, looked up, the tested form may be a part, canonical isoform): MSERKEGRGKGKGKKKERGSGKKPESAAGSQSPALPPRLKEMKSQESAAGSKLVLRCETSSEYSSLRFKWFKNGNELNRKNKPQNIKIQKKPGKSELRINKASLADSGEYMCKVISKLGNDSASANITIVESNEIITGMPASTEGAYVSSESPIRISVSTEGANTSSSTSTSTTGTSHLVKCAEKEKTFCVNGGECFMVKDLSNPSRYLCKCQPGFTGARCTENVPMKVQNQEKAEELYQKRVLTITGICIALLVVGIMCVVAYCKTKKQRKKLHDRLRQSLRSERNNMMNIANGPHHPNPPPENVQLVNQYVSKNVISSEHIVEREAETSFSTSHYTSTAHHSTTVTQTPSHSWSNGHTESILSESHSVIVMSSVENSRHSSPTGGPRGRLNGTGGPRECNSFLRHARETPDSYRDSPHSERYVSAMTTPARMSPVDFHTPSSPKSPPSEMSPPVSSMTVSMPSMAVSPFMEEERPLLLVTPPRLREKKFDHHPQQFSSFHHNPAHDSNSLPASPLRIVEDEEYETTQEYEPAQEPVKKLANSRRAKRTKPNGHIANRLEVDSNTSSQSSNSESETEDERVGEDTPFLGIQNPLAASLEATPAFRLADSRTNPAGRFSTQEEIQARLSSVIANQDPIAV
Compound,composite z-score [1],composite z-score [2],composite z-score [3],composite z-score [4],composite z-score [5],composite z-score [6],composite z-score [7],z-score [8],composite z-score [9],composite z-score [10],composite z-score [11],z-score [12],z-score [13],z-score [14],composite z-score [15],z-score [16],composite z-score [17],composite z-score [18],composite z-score [19],composite z-score [20]
CCOC(=O)C[C@H]1[C@H](OC(=O)c2ccccc2-c2ccccc2)[C@@H](NC(=O)C2CCCCC2)c2cc(OCCCO)ccc2N1C(=O)c1ccc2ccccc2n1,-0.484,0.0817,-0.0594,0.53,0.813,0.388,0.825,0.396 (inactive),0.512,-0.0296,1.39,0.362 (inactive),0.233 (inactive),0.495 (inactive),1.34,-1.06 (inactive),0.0569,0.431,0.89,0.0754
O=C(NCC(O)CO)[C@@]1(CCS(=O)(=O)c2ccccc2)N=C(c2ccc(OCCCO)cc2)O[C@H]1c1ccccc1 (stereo not given in full),0.715,0.965,0.123,0.223,0.429,1.96,1.33,2.37 (inactive),0.544,0.0302,0.845,-0.717 (inactive),-0.908 (inactive),-0.163 (inactive),3.56,-0.328 (inactive),0.471,-0.562,-0.196,0.144
CN(C)CCCNC(=O)[C@@]1(Cc2ccccc2I)c2ccccc2C(=O)N(C2CCCCC2)[C@H]1c1ccc(CO)cc1,1.13,1.02,0.0676,0.293,1.24,0.418,1.26,-3.32 (inactive),0.68,0.214,1.55,0.273 (inactive),-19.5 (active),-2.99 (inactive),2.34,0.0304 (inactive),0.446,0.27,0.953,0.123
COC(=O)C1(Cc2ccccc2)C=C2C(=C(C)C(=O)C2C)CN1 (stereo not given),0.601,0.158,-0.0032,0.137,1.01,0.643,0.635,0.0369 (inactive),0.66,-0.199,-0.467,-1.06 (inactive),0.163 (inactive),-0.0472 (inactive),2.04,-0.366 (inactive),0.732,-0.233,-0.016,-0.0146
COc1cc(CO)cc(I)c1O[C@H]1C=C(C(=O)NCCO)C[C@@H]2O[C@H]12,0.167,0.622,-0.111,0.251,0.864,0.366,1.46,-1.44 (inactive),0.164,-0.199,1.56,0.111 (inactive),-6.47 (inactive),-1.42 (inactive),2.63,-0.0097 (inactive),0.17,2.32,1.07,0.0018
CN1C(=O)C2C=CC(C(O)c3ccc(-c4ccccc4)s3)N(NC(=O)OC(C)(C)C)C2C1=O (stereo not given),0.905,0.286,-0.229,0.419,1.58,1.88,1.21,0.392 (inactive),0.913,-0.0618,0.938,-0.673 (inactive),1.47 (inactive),0.0406 (inactive),2.92,-0.328 (inactive),0.367,-0.0619,0.687,-0.033
O=C1O[C@H](c2ccccc2)[C@H](c2ccccc2)N2[C@H]1[C@@H](C(=O)O)[C@]1(C(=O)Nc3ccc(C#CCCO)cc31)[C@H]2c1ccc(OCCO)cc1,0.282,1.12,-0.12,0.826,0.89,1.86,1.28,-0.708 (inactive),0.101,0.189,0.862,0.19 (inactive),-0.428 (inactive),-0.502 (inactive),1.98,1.71 (inactive),0.547,0.452,0.105,-0.0304
O=C(NCCN1CCOCC1)[C@@H]1c2ccccc2C(=O)N(Cc2ccc(OC(F)(F)F)cc2)[C@H]1c1ccc(CO)cc1,0.224,0.751,-0.0531,-0.315,0.0161,-0.181,0.569,-1.39 (inactive),-0.236,-0.0645,1.19,-1.58 (inactive),-0.748 (inactive),-0.846 (inactive),3.09,0.0461 (inactive),-0.0766,0.0807,-0.0807,-0.126
C[N+](C)(C)CCCC[C@@H]1NC(=O)[C@H]2C[C@@H](C(=O)NCCCCCNC(=O)CS)[C@@H](c3cccc(OCCO)c3)N2C1=O,-0.121,0.348,-0.102,0.0107,-0.324,1.5,0.785,-0.474 (inactive),0.0685,0.0373,-0.248,-0.802 (inactive),-0.693 (inactive),-0.451 (inactive),1.36,0.469 (inactive),-0.152,0.378,-0.36,-0.127
CCCNC(=O)[C@@]1(c2ccc([N+](=O)[O-])cc2)CC(=O)N(C(C)C)[C@@H]1c1ccc(CO)cc1,0.829,-0.22,-0.111,-0.904,-1.73,0.0532,0.843,-0.558 (inactive),-1.14,-0.0618,-0.854,-0.836 (inactive),-1 (inactive),-0.594 (inactive),1.41,0.353 (inactive),-0.268,-1.27,-0.124,-0.278
